In the library only some 2.4% were active in any assay of this set; here they are far more common.
C diff growth – C. difficile growth inhibitors, primary screen, HTS | 86,000 compounds, 0.25% hits | Clostridium difficile clinical isolate growth, OD600, 24 h; stronger effect = lower value | AID 1259249, 2017 | growth activity, negative = inhibition, % at 16 µg/mL (by protocol);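 active = mean growth activity at or below -80% and every replicate also at or below -80%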
Pf Dd2 inh – P. falciparum Dd2 growth inhibitors, primary screen, SYBR Green fluorescence, single dose replicates. 72 h; stronger effect = lower value. activity change, % at 10 µM. 94,000 compounds, 2.3% hits. AID 1159554, 2015; in the data active = activity change below about -80%
Large screens that a line does not name were inactive; ! = repeats disagree.

C[C@H]1CN([C@@H](C)CO)S(=O)(=O)c2ccc(C3=CCCCC3)cc2O[C@H]1CN(C)S(=O)(=O)c1ccc(F)cc1	Pf Dd2 inh -83
C[C@H](CO)N1C[C@H](C)[C@@H](CN(C)C)Oc2ccc(NS(=O)(=O)c3ccc(F)cc3)cc2C1=O	none
O=C(C[C@@H]1CC[C@H](NC(=O)CC2CC2)[C@@H](CO)O1)NCc1ccccc1	none
C/C=C/c1ccc(C2[C@H]3CNC[C@@H]2N3Cc2ccccc2OC)cc1 (some centres not stated)	none
COCC#Cc1ccc(CC[C@H]2O[C@H]3CC[C@H](CO)O[C@H]3C[C@H]2n2cc(C3CC3)nn2)cc1	none
COc1cccc(-c2ccc3c(c2)[C@H]2[C@H](CCN2C(=O)NC2CCCCC2)[C@H](CO)N3C)c1	none
C[C@@H]1CN([C@H](C)CO)C(=O)c2cc(NC(=O)CCC(F)(F)F)ccc2O[C@@H](C)CCCCO[C@H]1CN(C)C(=O)c1ccccc1	none
O=C(C[C@H]1CC[C@@H](NC(=O)c2cccc(F)c2)[C@@H](CO)O1)NCCN1CCCC1	none (no result: C diff growth)
COc1ccc(S(=O)(=O)Nc2ccc3c(c2)C(=O)N([C@@H](C)CO)C[C@@H](C)[C@H](CN(C)CC2CC2)OCCCC[C@H](C)O3)cc1	none
Cc1noc(C)c1NC(=O)N(C)C[C@H]1Oc2ccc(NC(=O)c3ccncc3)cc2CC(=O)N([C@@H](C)CO)C[C@@H]1C	none
C[C@H](CO)N1C[C@H](C)[C@@H](CN(C)Cc2ccc(C(=O)Nc3ccccc3N)cc2)Oc2c(NC(=O)c3nc4ccccc4s3)cccc2C1=O	Pf Dd2 inh -89 (no result: C diff growth)
C[C@H]1CN([C@@H](C)CO)C(=O)c2cc(-c3ccncc3)cnc2O[C@@H]1CN(C)S(=O)(=O)c1ccc(F)cc1	none
COc1ccc(NC(=O)N(C)C[C@H]2OCCCC[C@H](C)Oc3ccc(NC(=O)Nc4ccc(C(F)(F)F)cc4)cc3C(=O)N([C@H](C)CO)C[C@@H]2C)cc1	none
C[C@@H]1CN([C@@H](C)CO)C(=O)c2cccc(NC(=O)c3nc4ccccc4s3)c2O[C@@H]1CN(C)Cc1ccc(C(=O)Nc2ccccc2N)cc1	Pf Dd2 inh -91 (no result: C diff growth)
C[C@H](CO)N1C[C@H](C)[C@H](CN(C)C(=O)Nc2ccc(F)cc2)OCCCC[C@H](C)Oc2ccc(NS(=O)(=O)c3cccs3)cc2C1=O	none
COc1ccc(CN(C)C[C@H]2Oc3ccc(NC(=O)CCCCCC(=O)Nc4ccccc4N)cc3CC(=O)N([C@@H](C)CO)C[C@H]2C)cc1	none
CNC(=O)C[C@@H]1CC[C@@H]2[C@H](COC[C@H](O)CN2Cc2ccncc2)O1	none
Cc1ccc(S(=O)(=O)N(C)C[C@@H]2Oc3ccc(NC(=O)CCCCCC(=O)Nc4ccccc4N)cc3CC(=O)N([C@H](C)CO)C[C@@H]2C)cc1	Pf Dd2 inh -87.2
C[C@H](CO)N1C[C@H](C)[C@H](CN(C)C(=O)Nc2ccccc2)Oc2ncc(/C=C/c3ccccc3)cc2C1=O	none
C[C@H](CO)N1C[C@H](C)[C@@H](CN(C)C(=O)C2CCCCC2)Oc2cc(-c3ccc(C(=O)N(C)C)cc3)ccc2S1(=O)=O	none
CN(C)C(=O)C[C@H]1C=C[C@@H](NS(=O)(=O)c2ccccc2)[C@@H](CO)O1	none (no result: C diff growth)
C[C@H](CO)N1C[C@H](C)[C@H](CN(C)Cc2ccc(C(=O)O)cc2)Oc2c(NC(=O)c3cnccn3)cccc2C1=O	none
COc1ccc(S(=O)(=O)N(C)C[C@H]2OCCCC[C@H](C)Oc3ccc(NC(=O)Nc4cccc5ccccc45)cc3C(=O)N([C@H](C)CO)C[C@H]2C)cc1	Pf Dd2 inh -86.1
Cc1ccc(S(=O)(=O)N(C)C[C@H]2Oc3cc(C#Cc4ccncc4)ccc3S(=O)(=O)N([C@@H](C)CO)C[C@@H]2C)cc1	Pf Dd2 inh -86
C[C@@H]1CCCCO[C@H](CN(C)C(=O)Nc2ccc(C(F)(F)F)cc2)[C@H](C)CN([C@@H](C)CO)C(=O)c2cc(NC(=O)Nc3cccc4ccccc34)ccc2O1	none
C[C@H](CO)N1C[C@H](C)[C@@H](CN(C)Cc2ccc(-c3ccccc3)cc2)Oc2ccc(NC(=O)Nc3ccc(C(F)(F)F)cc3)cc2C1=O	Pf Dd2 inh -85.2
C[C@H](CO)N1C[C@H](C)[C@@H](CN(C)Cc2ccc(C(=O)Nc3ccccc3N)cc2)Oc2c(NC(=O)c3cnccn3)cccc2C1=O	Pf Dd2 inh -92
O=C(NC[C@@H]1CC[C@H]2[C@H](CN2Cc2cc(-c3ccccc3)on2)O1)c1ccc2c(c1)OCO2	Pf Dd2 inh -90
O=C(C1CCCC1)N1CC2(C1)[C@@H](c1ccccc1)[C@@H](CO)N2C(=O)NC1CCCC1	none
Cc1ccc(S(=O)(=O)N(C)C[C@H]2OCc3ccccc3-c3c(n(C)c4ccccc34)C(=O)N([C@H](C)CO)C[C@H]2C)cc1	none (no result: C diff growth)
C[C@@H]1CN([C@@H](C)CO)C(=O)c2cccc(NC(=O)c3ccncc3)c2O[C@@H]1CN(C)S(=O)(=O)c1ccccc1	none
C[C@@H]1CN([C@H](C)CO)C(=O)c2cccc(NC(=O)Nc3ccc(F)cc3)c2O[C@H]1CN(C)Cc1ccc(C(F)(F)F)cc1	none
C[C@@H]1CCCCO[C@@H](CN(C)Cc2ccc(Cl)c(Cl)c2)[C@H](C)CN([C@@H](C)CO)C(=O)c2cc(NC(=O)Cc3ccccc3)ccc2O1	none
COc1cccc(-c2cccc(-c3nc(C(=O)N(C)C)cc4c3[C@H](CCO)N([S@@](=O)C(C)(C)C)C4)c2)c1	none (no result: C diff growth)
C[C@@H]1CN([C@@H](C)CO)C(=O)c2cc(NS(=O)(=O)c3cccs3)ccc2O[C@@H](C)CCCCO[C@H]1CN(C)C(=O)Nc1ccc(F)cc1	Pf Dd2 inh -81
C[C@H](CO)N1C[C@H](C)[C@@H](CN(C)Cc2ccc(C(F)(F)F)cc2)OCCCC[C@H](C)Oc2ccc(NS(=O)(=O)c3ccc(Cl)cc3)cc2C1=O	none
C[C@@H]1CN([C@H](C)CO)C(=O)c2cc(C#CCc3ccccc3)cnc2O[C@H]1CN(C)C(=O)C1CCC1	Pf Dd2 inh -87.3
O=C(Nc1nccs1)[C@@H]1[C@@H](CO)[C@@H]2Cn3c(cccc3=O)[C@H]1N2C(=O)C1CCCCC1	none
CN1[C@@H]2c3ccc(-c4ccncc4)c(=O)n3C[C@H]1[C@H](CO)[C@H]2C(=O)Nc1nccs1	none
C[C@H](CO)N1C[C@H](C)[C@@H](CN(C)Cc2ccc(C(=O)Nc3ccccc3N)cc2)Oc2ccc(NS(=O)(=O)c3ccccc3)cc2CC1=O	Pf Dd2 inh -83
C[C@H]1CCCCO[C@H](CN(C)C(=O)Nc2ccc(C(F)(F)F)cc2)[C@@H](C)CN([C@@H](C)CO)C(=O)c2cc(NS(=O)(=O)c3ccc(F)cc3)ccc2O1	Pf Dd2 inh -81.8
COCCNC(=O)C[C@@H]1CC[C@@H]2[C@@H](COc3ccc(NC(=O)C4CCOCC4)cc3C(=O)N2C)O1	none
C[C@@H]1CN([C@@H](C)CO)C(=O)c2cc(-c3ccc(C#N)cc3)cnc2O[C@H]1CN(C)C(=O)Nc1ccc(C(F)(F)F)cc1	none
C[C@H]1CN([C@@H](C)CO)C(=O)c2cc(NC(=O)Nc3ccccc3)ccc2O[C@H]1CN(C)S(=O)(=O)c1ccc(Cl)cc1	none
Cc1ccc(S(=O)(=O)N(C)C[C@@H]2OCCCC[C@H](C)Oc3ccc(NC(=O)Nc4ccc(F)cc4)cc3C(=O)N([C@@H](C)CO)C[C@@H]2C)cc1	Pf Dd2 inh -82.7 (no result: C diff growth)
C[C@H]1CN([C@@H](C)CO)S(=O)(=O)c2ccc(C3=CCCCC3)cc2O[C@@H]1CN(C)S(=O)(=O)c1ccc(F)cc1	none
C[C@H](CO)N1C[C@H](C)[C@H](CN(C)Cc2ccc(C(=O)O)cc2)Oc2c(NC(=O)c3nc4ccccc4s3)cccc2C1=O	none
Cc1ccc(S(=O)(=O)Nc2ccc3c(c2)CC(=O)N([C@H](C)CO)C[C@H](C)[C@H](CN(C)Cc2ccc(C(=O)Nc4ccccc4N)cc2)O3)cc1	Pf Dd2 inh -88

Source: PubChem (Broad Institute)
